JMJD2E inh: blocks human JMJD2E demethylase activity. 1.6% of 230,000 active. Potency, µM (series often up to 57.1 µM), for inactives: at the highest dose activity change, negative = inhibition, actives largely listed as inhibitors. JMJD2E catalytic domain, FDH-coupled NADH fluorescence (FDH is formaldehyde dehydrogenase). AID 2147. B2RXH2; active means well fitted inhibition curve with a large enough effect, not every such curve was filed as active; inconclusive means small, poorly fitted or top-dose-only effect, or another doubt; inactive means no such curve, though single readings can be large or run the other way;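 further: potency means the concentration at half of the fitted maximal effect; 0% = wells with enzyme and -100% = buffer wells without enzyme; nearly all actives have a fitted effect of over 50% in size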
Target sequence (B2RXH2 1-337 limits assumed): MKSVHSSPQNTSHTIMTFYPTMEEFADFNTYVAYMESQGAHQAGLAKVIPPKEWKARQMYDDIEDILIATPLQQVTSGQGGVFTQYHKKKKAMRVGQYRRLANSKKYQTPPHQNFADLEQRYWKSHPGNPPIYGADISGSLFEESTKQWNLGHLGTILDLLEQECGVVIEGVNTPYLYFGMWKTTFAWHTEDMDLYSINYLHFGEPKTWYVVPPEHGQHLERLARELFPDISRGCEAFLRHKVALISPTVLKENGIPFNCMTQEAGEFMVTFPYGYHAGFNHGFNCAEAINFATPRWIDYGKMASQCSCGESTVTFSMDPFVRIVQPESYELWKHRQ
Tau FP inhib: tau fibrillization inhibition (FP); K18 P301L tau heparin fibrillization, Alexa594 FP, 6 h; Potency, µM (top dose mostly 57.7 µM), inactives show at the highest dose activity, negative = inhibition, usual class: inhibitors; 0.39% of 280,000 active; AID 1468; further: potency means the concentration at half of the fitted maximal effect; nearly all actives have a fitted effect of over 55% in size
Target sequence (P10636 561-689 P618L limits assumed): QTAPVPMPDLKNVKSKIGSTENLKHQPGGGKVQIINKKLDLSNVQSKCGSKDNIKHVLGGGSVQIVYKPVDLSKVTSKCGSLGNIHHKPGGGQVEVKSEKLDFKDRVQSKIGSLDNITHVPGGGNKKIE
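Compound effects on tau fibrillization are measured by Alexa 594 fluorescence polarization (ex 555, em 632 nm). K18 P301L tau is used at 15 uM with 0.24 uM labeled tracer, and 20 uM heparin induces aggregation over 6 hr at 37 C.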
Tau fluor cs: counter-screen for tau fibril formation inhibitors | tau K18 P301L Alexa594 fluorescence, heparin fibrillization | AID 1463 | Potency, µM (series often up to 57.7 µM), without a hit: at the top dose activity change, negative = decrease | 0.93% of 280,000 active; further: potency means the concentration at half of the fitted maximal effect; nearly all actives have a fitted effect of over 55% in size
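Human tau K18 P301L (15 uM unlabeled, 0.24 uM Alexa 594-labeled) in 100 mM sodium acetate pH 7 with 20 uM heparin, 6 hr at 37 C. ThT 30 uM added, 1 hr ambient; Alexa 594 FP and total fluorescence read at 555/632 nm.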
Tau ThT inhib: blocks human tau fibril formation measured by thioflavin T; P10636; recombinant tau K18 P301L (four-repeat tau fragment), heparin-induced fibrillization, ThT fluorescence; 2.1% of 270,000 active; Potency, µM (series often up to 57.4 µM), for inactives: top-dose activity, negative = inhibition, usual class: inhibitors; further: potency means the concentration at half of the fitted maximal effect; nearly all actives have a fitted effect of over 55% in size
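K18 P301L tau (15 uM + 0.24 uM Alexa 594-tagged), heparin 20 uM, NaOAc pH 7, 6 h 37 C; ThT 30 uM, 1 h RT, ex 450/em 510 nm.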
Coupling enz: inhibits coupling enzyme system, counter-screen for aldolase hits. AID 2472. 0.67% of 290,000 active. coupling enzyme system counterscreen, AmpLite Red fluorescence. activity change, negative = inhibition, % at 58.2 µM, hits read low; in the data active means activity change below about -30%
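Compounds tested against the coupling enzymes alone at 57.5 uM final; readout was AmpLite Red fluorescence (525/598 nm) after 20 min at RT.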
* = called active by the depositor; ? = inconclusive; / = not tested or not shown; [ ] = remark or other dose. Rows were chosen to be rich in hits. Some 3% of all compounds tested hit in one or more screens of this group. Unless noted, the call rests on the fitted dose curve; in most records, active means well fitted curve in the direction sought with a large enough effect; inconclusive means small, poorly fitted or top-dose-only effect, or another doubt; inactive means no such curve, though single readings can be large; an effect the other way counts as inactive or inconclusive. Unless noted, on the % scale 0 is the no-effect control and ±100 the full control effect.

SMILES	JMJD2E inh	Tau FP inhib	Tau fluor cs	Tau ThT inhib	Coupling enz
N#Cc1c(N)oc(-c2ccccc2)c1-c1ccccc1	-17.7%	-1.4%	-12.4%	-20.2%	2.9
CC(C)=CCc1c(O)ccc(C(=O)Cc2ccccc2)c1O	-1.8%	14.1µM*	?	-17.2%	-0.9
Cc1cccc(N=C2NN=C(c3ccc4c(c3)OCCO4)CS2)c1	-4.1%	-11.9%	?	11.2µM*	2.3
CN(C)c1ccc(/C=N/n2ncc3ccccc32)cc1	?	14.3%	?	3.98µM*	0.0
Cc1cc([N+](=O)[O-])ccc1-c1ccc(C2Nc3ccccc3C(=O)N2O)o1 (stereo unspecified)	28.2µM*	3.8%	?	14.1µM*	6.1
O=C1C=C(Nc2ccc(O)cc2)C(=O)c2ccccc21	3.4%	?	15.8µM*[quencher]	12.6µM*	-16.0
CC(=O)c1ccc(NC(=S)Nc2ccn(Cc3ccc(Br)cc3)n2)cc1	-2.0%	?	10µM*[quencher]	9.9%	2.4
O=C(Nc1ccc(N2CCOCC2)cc1)c1cc2ccccc2o1	?	1.7%	-27.3%	5.62µM*	-27.2
Cc1ccc2c(c1)c1c3n2CCN(C(=O)CN2CCN(C)CC2)C3CCC1 (stereo unspecified)	?	8.9%	-1.8%	-13.4%	-2.5
O=C(Nc1cccc(S(=O)(=O)N2CCCCC2)c1)c1ccc2ncsc2c1	?	?	20µM*[quencher]	/	-3.4
Nc1ccc(N2CCN(c3ccc(F)cc3)CC2)cc1	-24.2%	-6.5%	?	12.6µM*	0.4
COC(=O)C1=C(C)OC(N)=C(C#N)C1c1ccccc1F (stereo unspecified)	7.4%	1.2%	-7.1%	-10.3%	3.9
COc1cc(Cl)cc2c1Sc1ccccc1/C2=C/CCN(C)C	-26.2%	4.7%	-18.1%	?	0.5
COc1ccc(C2NC(=O)c3c(sc4c3CCN(C)C4)N2)cc1O (stereo unspecified)	/	-7.4%	-23.1%	5.62µM*	/
Cc1cc(-c2nn(-c3ccccc3)cc2/C=C2\SC(N)=NC2=O)ccc1OC(C)C	0.5%	3.16µM*	?	-0.7%	-1.0
Cc1cc(N=Nc2ccc(Cl)cc2)cc(CN2CCOCC2)c1O	-11.5%	11.9%	?	?	-0.3
O=C(COC(=O)c1cnccn1)c1ccc([N+](=O)[O-])cc1	3.1%	?	-19.4%	15.8µM*	0.1
C=CCN1C(=O)/C(=C/c2ccc(O)c(OC)c2)S/C1=N/c1nccs1	-8.5%	0.4%	28.2µM*[quencher]	?	3.6
CC1CCCCN1C(=O)c1ccc2c(c1)N(Cc1ccc(Cl)cc1)C(=O)c1ccccc1S2=O (stereo unspecified)	/	6.8%	-1.1%	-5.1%	/
COc1ccc(N2CCN(CCCNC(=O)c3cc(Nc4ccc(OC)cc4OC)nc4ccccc34)CC2)cc1	/	11.3%	15.8µM*[quencher]	17.8µM*	/
CN(C(=S)Nc1ccc(SC(F)F)cc1)c1ccc(O)cc1	?	?	?	2.51µM*	-33.6*
Cc1nc(NC(=O)c2ccco2)sc1-c1csc(Nc2ccc(Cl)cc2Cl)n1	?	11.0%	?	?	-0.9
CNC(=S)N(CCc1c(C)[nH]c2ccccc12)Cc1ccco1	-24.6%	7.2%	-29.1%	-11.2%	-0.3
N#CCCCS(=O)(=O)c1nnnn1-c1ccc(F)cc1Br	4.9%	-2.4%	-8.6%	?	3.4
CC[C@H](C)[C@H](NC(=O)[C@H](Cc1ccc(O)cc1)NC(=O)[C@@H]1CCCN1C(=O)[C@H](CCCCN)NC(=O)[C@@H](N)CCCCN)C(=O)N[C@@H](CC(C)C)C(=O)O	/	/	/	/	-1.8
SMILES	JMJD2E inh	Tau FP inhib	Tau fluor cs	Tau ThT inhib	Coupling enz
C/C(Cn1cnc([N+](=O)[O-])n1)=N\NC(=O)c1ccc(F)cc1	14.0%	-7.5%	-5.9%	-5.0%	-7.3
CC(=C1C(=O)c2ccccc2C1=O)N1CCC(C(N)=O)(N2CCCCC2)CC1	?	-8.8%	-20.0%	31.6µM*	-9.9
O=C(CSc1cn(CC(=O)N2CCCC2)c2ccccc12)Nc1cc(C(F)(F)F)ccc1Cl	/	11.1%	-20.4%	?	/
COC(=O)c1cc(C)nc2c1C(=O)C(=O)C=C2N1CCOCC1	/	/	/	/	-79.2*
CC(C)[C@H](NC(=O)[C@@H]1CSSC[C@H](NC(=O)[C@H](CC(=O)O)NC(=O)[C@H](C)NC(=O)[C@@H](NC(=O)CNC(=O)[C@H](C)N)[C@@H](C)O)C(=O)N[C@@H](Cc2ccccc2)C(=O)N[C@@H](Cc2c[nH]c3ccccc23)C(=O)N[C@@H](CCCCN)C(=O)N[C@@H](Cc2ccc(O)cc2)C(=O)N1)C(=O)O	/	/	/	/	4.8
CC(C)Cn1c(=O)c2ccccc2n2c(CCC(=O)Nc3cccc(Cl)c3)nnc12	/	-11.9%	-5.6%	8.0%	/
Cc1cc(C)cc(NC(=O)c2ccc(NC(=O)c3ccco3)cc2)c1	/	/	/	/	1.1
Cc1nc2c(C)cccc2cc1C(=O)N/N=C/c1ccc(N(C)C)cc1	-25.3%	0.1%	?	10µM*	4.3
COc1ccc(Nc2ncc(C(=O)Nc3cc(Cl)c(OC)cc3OC)c3ccccc23)cc1	/	?	?	-20.5%	/
CCN(CC)c1nc(N)c2c(N)nc3c(c2c1C#N)CC(c1ccccc1)O3 (stereo unspecified)	?	11.7%	31.6µM*[quencher]	?	0.3
CN1CCc2c(sc3c2C(=O)NC(/C=C\c2ccccc2)N3)C1 (stereo unspecified)	?	-14.6%	-17.5%	17.8µM*	-8.3
COc1ccccc1N(O)C1CC(=O)N(c2ccc(Br)cc2)C1=O (stereo unspecified)	-28.3%	?	?	14.1µM*	-4.0
Cc1cc(C)cc(NS(=O)(=O)c2ccc(N3CCCCS3(=O)=O)cc2)c1	/	-2.4%	-17.6%	2.8%	/
CCn1ccc2c(OCC(=O)Nc3ccccc3C(F)(F)F)cccc2c1=O	/	-3.4%	-13.1%	-14.0%	/
CCC1c2ccc(C)n2CCN1C(=O)Nc1ccccc1C(=O)OC (stereo unspecified)	?	?	-12.9%	?	-0.9
Cc1ccc(Cl)cc1Nc1nc(-c2sc(NC(=O)c3ccco3)nc2C)cs1	25.1µM*	-0.5%	?	?	2.2
O=C(COc1ccccc1-c1nc(-c2ccccc2)no1)Nc1cccc([N+](=O)[O-])c1	/	17.0%	?	-16.7%	/
COc1ccccc1/C=N/NC(=O)CSc1ccc2ccccc2n1	/	/	/	/	-33.1*
CCN(C(=S)Nc1cc(S(=O)(=O)N2CCOCC2)ccc1Cl)c1cccc2ccccc12	-3.3%	?	-24.4%	?	-93.0*
C=C1c2c(Cl)ccc(O)c2C(O)=C2C(=O)[C@@]3(O)C(O)=C(C(N)=O)C(=O)[C@@H](N(C)C)[C@@H]3[C@@H](O)[C@H]12	?	/	/	/	-9.6
C=CC[C@@H]1/C=C(\C)C[C@H](C)C[C@H](OC)[C@H]2O[C@@](O)(C(=O)C(=O)N3CCCC[C@H]3C(=O)O[C@H](/C(C)=C/[C@@H]3CC[C@@H](O)[C@H](OC)C3)[C@H](C)[C@@H](O)CC1=O)[C@H](C)C[C@@H]2OC	/	/	/	/	-7.5
Cc1ccc(CS(=O)(=O)c2ncc(Cl)c(C(=O)Nc3nc4ccc(F)cc4s3)n2)cc1	/	-10.7%	-23.9%	14.1µM*	/
COc1ccc(-c2cc(C(=O)OCC(=O)Nc3ccc4c(c3)OCO4)c3ccccc3n2)cc1	?	-13.0%	8.91µM*[quencher]	?	-3.7
O=S1(=O)N=C(Nc2ccc(O)cc2)c2ccccc21	8.4%	8.3%	-8.7%	-3.1%	0.5
Cc1ccc(C)c(N2CCN(C(=O)C3CCCN(S(=O)(=O)c4ccc5c(c4)oc(=O)n5C)C3)CC2)c1 (stereo unspecified)	/	-0.7%	-10.7%	1.8%	/
COc1ccc(CCNc2nc(-c3sc(N)nc3C)cs2)cc1OC	-6.9%	?	?	14.1µM*	-10.3
CN1C(=O)/C(=C/C=C2/CCCN2C)N(C)C1=S	-2.2%	?	-26.5%	20µM*	-42.4*
COC(=O)c1c(C)[nH]c(C=Nc2ccc(OC)cc2)c1C	-10.7%	-1.4%	-6.1%	-7.2%	-4.2

Bioassay records as filed in PubChem.
